Results filed as inconclusive are left out. Active and inactive are the calls of the source. Rule for the calls: active = hit-call score of the fitted dose curve at least 0.9, where 1 is the maximum; inconclusive = response in the unintended direction; inactive = score below 0.9.
What follows are molecules tested against human Mitogen-Activated Protein Kinase 1 (MAPK 1), MAPK1 (gene 5594) (UniProt P28482) (assay: NVS_ENZ_hMAPK1: NovaScreen (NVS) Enzymatic Assay for human Mitogen-Activated Protein Kinase 1 (MAPK 1) (AID 2283175)).
Summary of the method: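 Cell-free recombinant human MAPK1 enzymatic assay, fluorescence/electrophoretic mobility shift read at 1 h; loss of signal vs DMSO. Primary screen in duplicate at 25 uM; actives (e.g. ≥30% inhibition) run as concentration-response up to 50 uM.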

human Mitogen-Activated Protein Kinase 1 (MAPK 1), MAPK1 (gene 5594), sequence (P28482 whole entry, looked up): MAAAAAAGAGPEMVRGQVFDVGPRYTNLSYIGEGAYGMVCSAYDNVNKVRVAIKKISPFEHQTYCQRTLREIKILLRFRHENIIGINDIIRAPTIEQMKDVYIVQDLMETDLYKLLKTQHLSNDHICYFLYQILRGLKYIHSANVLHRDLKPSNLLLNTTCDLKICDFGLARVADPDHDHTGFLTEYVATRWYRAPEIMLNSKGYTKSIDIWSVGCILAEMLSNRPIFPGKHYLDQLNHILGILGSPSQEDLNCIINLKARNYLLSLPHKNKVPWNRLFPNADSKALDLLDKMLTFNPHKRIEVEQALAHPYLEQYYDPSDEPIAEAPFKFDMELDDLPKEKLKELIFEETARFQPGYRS

SMILES | outcome
Cc1cn([C@H]2C[C@H](N=[N+]=[N-])[C@@H](CO)O2)c(=O)[nH]c1=O | inactive
c1ccc2ccccc2c1 | inactive
O=C(Nc1ccc([N+](=O)[O-])cc1Cl)c1cc(Cl)ccc1O | inactive
CCCCCCCC=O | inactive
COCCO | inactive
O=C(O)c1cccc(C[C@@H]2COc3ccc(OCc4nc5cc(F)ccc5s4)cc3[C@@H]2O)c1 | inactive

Each molecule was assayed against human p21 Activated Kinase 4 (PAK4), PAK4 (gene 10298) (UniProt O96013) (assay: NVS_ENZ_hPAK4: NovaScreen (NVS) Enzymatic Assay for human p21 Activated Kinase 4 (PAK4) (AID 2283189)).
Summary of the method: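 Cell-free recombinant human PAK4 activity assay; fluorescent substrate and product separated by electrophoretic mobility shift, read 1 h after dosing. Initially tested in duplicate at 25 uM, relative to DMSO baseline.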

human p21 Activated Kinase 4 (PAK4), PAK4 (gene 10298), sequence (O96013 whole entry, looked up): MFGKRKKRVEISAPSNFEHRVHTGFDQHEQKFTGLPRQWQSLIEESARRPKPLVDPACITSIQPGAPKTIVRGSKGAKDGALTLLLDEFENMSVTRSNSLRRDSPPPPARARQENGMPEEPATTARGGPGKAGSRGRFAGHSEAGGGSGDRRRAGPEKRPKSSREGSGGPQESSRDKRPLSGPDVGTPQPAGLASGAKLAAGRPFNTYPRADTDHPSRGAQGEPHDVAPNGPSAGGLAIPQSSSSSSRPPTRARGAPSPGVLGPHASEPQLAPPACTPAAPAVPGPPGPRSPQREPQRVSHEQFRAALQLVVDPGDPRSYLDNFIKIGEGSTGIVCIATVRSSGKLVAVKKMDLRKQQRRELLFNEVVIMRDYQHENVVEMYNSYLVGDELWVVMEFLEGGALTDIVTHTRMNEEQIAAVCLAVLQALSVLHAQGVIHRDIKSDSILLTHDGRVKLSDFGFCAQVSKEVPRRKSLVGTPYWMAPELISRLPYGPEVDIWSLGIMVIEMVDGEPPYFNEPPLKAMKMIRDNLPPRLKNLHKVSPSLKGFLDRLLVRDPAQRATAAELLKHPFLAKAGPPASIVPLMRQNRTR

SMILES | outcome
c1ccc2ccccc2c1 | inactive
COc1ccc2sc(C(=O)Nc3nnn[nH]3)c(OC(C)C)c2c1 | inactive
CCCCc1oc2ccccc2c1C(=O)c1cc(I)c(OCCN(CC)CC)c(I)c1 | inactive
CC[C@H](C)C(=O)O[C@H]1C[C@H](O)C=C2C=C[C@H](C)[C@H](CC[C@@H](O)C[C@@H](O)CC(=O)O)[C@H]21 | inactive
COCCO | inactive

These molecules were tested against human Phosphatase and Tensin Homolog (PTEN), PTEN (gene 5728) (UniProt P60484) (assay: NVS_ENZ_hPTEN: NovaScreen (NVS) Enzymatic Assay for human Phosphatase and Tensin Homolog (PTEN) (AID 2283203)).
Summary of the method: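 Cell-free recombinant human PTEN with fluorescent substrate; product separated by electrophoretic mobility shift and read by fluorescence 1 h after dosing. Primary screen in duplicate at 25 uM, actives followed in concentration series versus DMSO.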

human Phosphatase and Tensin Homolog (PTEN), PTEN (gene 5728), sequence (P60484 whole entry, looked up): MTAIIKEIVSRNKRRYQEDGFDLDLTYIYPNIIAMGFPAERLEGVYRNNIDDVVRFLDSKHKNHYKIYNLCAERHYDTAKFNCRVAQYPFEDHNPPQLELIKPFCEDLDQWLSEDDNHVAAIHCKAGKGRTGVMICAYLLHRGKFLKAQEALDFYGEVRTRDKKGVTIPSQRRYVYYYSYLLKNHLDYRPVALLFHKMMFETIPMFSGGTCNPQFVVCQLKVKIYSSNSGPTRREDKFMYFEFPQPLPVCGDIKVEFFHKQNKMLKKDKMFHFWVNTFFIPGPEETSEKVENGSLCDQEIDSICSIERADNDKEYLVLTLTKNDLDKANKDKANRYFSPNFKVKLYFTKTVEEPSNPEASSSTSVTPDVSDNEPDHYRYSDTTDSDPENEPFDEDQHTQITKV

SMILES | outcome
CC/C(=C(/CC)c1ccc(O)cc1)c1ccc(O)cc1 | inactive
CC[C@H](C)C(=O)O[C@H]1C[C@H](O)C=C2C=C[C@H](C)[C@H](CC[C@@H](O)C[C@@H](O)CC(=O)O)[C@H]21 | inactive
COCCO | inactive
OCCOCCOCCO | inactive

These molecules were tested against human Protein Tyrosine Phosphatase Receptor Type C (PTPRC), PTPRC (gene 5788) (UniProt P08575) (assay: NVS_ENZ_hPTPRC: NovaScreen (NVS) Enzymatic Assay for human Protein Tyrosine Phosphatase Receptor Type C (PTPRC) (AID 2283212)).
Summary of the method: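 Yeast-extracted human PTPRC used in a cell-free colorimetric enzyme activity read-out, 1 h after dosing. Primary screen in duplicate at 25 uM; actives rerun in concentration-response up to 50 uM, DMSO as baseline.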

human Protein Tyrosine Phosphatase Receptor Type C (PTPRC), PTPRC (gene 5788), sequence (P08575 whole entry, looked up): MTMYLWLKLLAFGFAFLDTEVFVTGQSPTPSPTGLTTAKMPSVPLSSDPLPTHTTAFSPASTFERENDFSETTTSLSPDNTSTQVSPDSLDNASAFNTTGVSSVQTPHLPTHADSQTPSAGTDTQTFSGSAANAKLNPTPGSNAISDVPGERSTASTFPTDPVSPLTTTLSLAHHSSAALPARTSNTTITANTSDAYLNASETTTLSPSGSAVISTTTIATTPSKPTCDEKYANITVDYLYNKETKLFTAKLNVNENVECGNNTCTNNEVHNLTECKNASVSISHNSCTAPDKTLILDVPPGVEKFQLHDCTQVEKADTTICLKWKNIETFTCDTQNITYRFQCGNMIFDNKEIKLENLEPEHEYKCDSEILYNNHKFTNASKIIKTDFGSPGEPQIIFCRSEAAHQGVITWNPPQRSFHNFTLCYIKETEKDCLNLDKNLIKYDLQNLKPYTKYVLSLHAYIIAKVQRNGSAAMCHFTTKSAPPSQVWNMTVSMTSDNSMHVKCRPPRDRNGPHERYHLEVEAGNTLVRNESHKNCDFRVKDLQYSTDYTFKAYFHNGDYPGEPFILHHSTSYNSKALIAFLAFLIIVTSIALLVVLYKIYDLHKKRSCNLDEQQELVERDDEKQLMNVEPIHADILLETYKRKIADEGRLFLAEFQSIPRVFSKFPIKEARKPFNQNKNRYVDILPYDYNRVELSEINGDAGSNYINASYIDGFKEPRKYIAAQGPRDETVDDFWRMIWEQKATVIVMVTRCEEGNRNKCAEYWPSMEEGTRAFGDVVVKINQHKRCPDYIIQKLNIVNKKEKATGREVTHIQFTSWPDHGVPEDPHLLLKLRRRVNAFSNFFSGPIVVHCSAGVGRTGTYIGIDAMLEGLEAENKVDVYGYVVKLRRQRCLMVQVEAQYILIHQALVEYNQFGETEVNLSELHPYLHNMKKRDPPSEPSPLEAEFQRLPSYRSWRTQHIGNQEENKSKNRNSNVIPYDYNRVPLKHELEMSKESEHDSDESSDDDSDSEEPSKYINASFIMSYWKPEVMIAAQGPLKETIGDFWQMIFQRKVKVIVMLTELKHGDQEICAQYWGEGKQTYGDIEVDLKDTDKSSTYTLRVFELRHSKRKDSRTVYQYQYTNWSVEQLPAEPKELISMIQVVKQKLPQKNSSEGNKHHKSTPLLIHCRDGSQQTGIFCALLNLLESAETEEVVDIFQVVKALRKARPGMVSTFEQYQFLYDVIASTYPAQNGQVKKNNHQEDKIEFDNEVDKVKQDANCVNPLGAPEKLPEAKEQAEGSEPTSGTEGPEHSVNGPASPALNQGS

SMILES | outcome | AC50
CC(C)c1cccc(C(C)C)c1 | inactive | –
Cc1oc(-c2ccccc2)nc1CCOc1cccc2c1ccn2CCC(=O)O | – | 5.98 µM (active)
Nc1cccc2c(N)cccc12 | – | 5.35 µM (active)

What follows are molecules tested against human Raf-1 Proto-Oncogene, serine/threonine Kinase (RAF1), RAF1 (gene 5894) (UniProt P04049) (assay: NVS_ENZ_hRAF1: NovaScreen (NVS) Enzymatic Assay for human Raf-1 Proto-Oncogene, serine/threonine Kinase (RAF1) (AID 2283216)).
Summary of the method: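 Cell-free recombinant kinase with specific fluorescent substrate, product separated by electrophoretic mobility shift; read 1 h after dosing. Primary screen at 25 uM in duplicate; hits then run in concentration-response up to 50 uM, fitted as loss of signal versus DMSO.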

human Raf-1 Proto-Oncogene, serine/threonine Kinase (RAF1), RAF1 (gene 5894), sequence (P04049 whole entry, looked up): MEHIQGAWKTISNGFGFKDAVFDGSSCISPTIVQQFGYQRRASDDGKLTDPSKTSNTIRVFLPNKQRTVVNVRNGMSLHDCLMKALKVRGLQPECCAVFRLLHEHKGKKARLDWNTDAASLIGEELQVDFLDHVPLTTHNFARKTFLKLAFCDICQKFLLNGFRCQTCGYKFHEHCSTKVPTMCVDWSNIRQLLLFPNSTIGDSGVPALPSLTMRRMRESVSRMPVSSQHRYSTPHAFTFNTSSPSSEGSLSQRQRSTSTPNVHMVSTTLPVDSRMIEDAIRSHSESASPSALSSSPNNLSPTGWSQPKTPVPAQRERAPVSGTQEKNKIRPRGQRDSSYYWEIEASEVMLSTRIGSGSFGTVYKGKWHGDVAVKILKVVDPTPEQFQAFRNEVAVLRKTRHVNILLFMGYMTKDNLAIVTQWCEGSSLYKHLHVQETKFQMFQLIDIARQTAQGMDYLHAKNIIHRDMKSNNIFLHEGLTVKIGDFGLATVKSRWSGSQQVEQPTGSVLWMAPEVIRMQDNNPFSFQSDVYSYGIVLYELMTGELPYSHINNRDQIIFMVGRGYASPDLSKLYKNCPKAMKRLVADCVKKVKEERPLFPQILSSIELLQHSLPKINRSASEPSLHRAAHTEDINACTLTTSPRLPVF

SMILES | outcome | AC50
CC/C(=C(/CC)c1ccc(O)cc1)c1ccc(O)cc1 | inactive | –
COC(=O)CCCCC(=O)OC | inactive | –
Clc1nc(Cl)c(Cl)c(Cl)c1Cl | inactive | –
COc1ccc2sc(C(=O)Nc3nnn[nH]3)c(OC(C)C)c2c1 | – | 25 µM (active)

Each molecule was assayed against human Tyrosine Protein Kinase Receptor Tie-2 (Tie2), TEK (gene 7010) (UniProt Q02763) (assay: NVS_ENZ_hTie2: NovaScreen (NVS) Enzymatic Assay for human Tyrosine Protein Kinase Receptor Tie-2 (Tie2) (AID 2283225)).
Summary of the method: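 Recombinant human Tie2 kinase activity was read cell-free by fluorescence with electrophoretic mobility shift, 1 hour after dosing. The screen used 25 uM in duplicate, then concentration-response up to 50 uM. Signal loss was scored against DMSO.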

human Tyrosine Protein Kinase Receptor Tie-2 (Tie2), TEK (gene 7010), sequence (Q02763 whole entry, looked up): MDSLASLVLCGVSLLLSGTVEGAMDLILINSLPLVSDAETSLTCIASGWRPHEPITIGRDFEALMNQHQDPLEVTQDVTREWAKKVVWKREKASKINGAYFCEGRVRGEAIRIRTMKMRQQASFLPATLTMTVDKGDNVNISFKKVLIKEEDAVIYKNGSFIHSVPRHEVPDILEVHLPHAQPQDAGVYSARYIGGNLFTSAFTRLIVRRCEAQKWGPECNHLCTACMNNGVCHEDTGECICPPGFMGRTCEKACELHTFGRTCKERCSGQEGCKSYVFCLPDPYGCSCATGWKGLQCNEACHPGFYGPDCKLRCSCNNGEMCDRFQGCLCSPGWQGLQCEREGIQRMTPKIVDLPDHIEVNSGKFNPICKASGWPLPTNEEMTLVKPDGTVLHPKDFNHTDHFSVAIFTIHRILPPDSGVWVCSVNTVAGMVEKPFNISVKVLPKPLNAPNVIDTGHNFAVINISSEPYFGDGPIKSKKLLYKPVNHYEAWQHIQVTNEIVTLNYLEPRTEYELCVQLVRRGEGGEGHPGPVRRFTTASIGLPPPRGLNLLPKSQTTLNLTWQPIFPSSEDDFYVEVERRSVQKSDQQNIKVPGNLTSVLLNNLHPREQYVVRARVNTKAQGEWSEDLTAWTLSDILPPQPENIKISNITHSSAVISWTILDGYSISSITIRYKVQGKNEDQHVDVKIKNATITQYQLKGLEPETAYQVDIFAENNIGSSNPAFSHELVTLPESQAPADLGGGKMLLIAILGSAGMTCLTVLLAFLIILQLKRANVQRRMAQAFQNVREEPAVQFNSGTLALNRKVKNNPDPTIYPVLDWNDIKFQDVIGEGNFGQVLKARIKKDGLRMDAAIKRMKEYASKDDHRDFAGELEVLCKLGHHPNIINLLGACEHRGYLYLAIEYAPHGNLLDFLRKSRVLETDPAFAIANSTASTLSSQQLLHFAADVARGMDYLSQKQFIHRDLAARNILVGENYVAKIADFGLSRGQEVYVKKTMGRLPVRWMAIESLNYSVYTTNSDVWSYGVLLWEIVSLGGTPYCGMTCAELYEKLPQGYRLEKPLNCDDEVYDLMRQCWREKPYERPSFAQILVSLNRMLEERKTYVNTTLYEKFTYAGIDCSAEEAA

SMILES | outcome
CC/C(=C(/CC)c1ccc(O)cc1)c1ccc(O)cc1 | inactive
[O-]n1ccccc1=S.[O-]n1ccccc1=S.[Zn+2] | inactive
COc1ccc2sc(C(=O)Nc3nnn[nH]3)c(OC(C)C)c2c1 | inactive
CC(C)c1ccc(C(=O)N=C(N)N)cc1S(C)(=O)=O | inactive
CC[C@H](C)C(=O)O[C@H]1C[C@H](O)C=C2C=C[C@H](C)[C@H](CC[C@@H](O)C[C@@H](O)CC(=O)O)[C@H]21 | inactive
CCCCC(CC)COC(=O)CCCCC(=O)OCc1ccccc1 (stereo not given) | inactive
O=C(O)c1ccc2c(c1)nc(C(=O)NC1CCN(C3CC3)CC1)n2Cc1cc(-c2ccc(Cl)s2)on1 | inactive
Nc1cccc2c(N)cccc12 | inactive

Reference: PubChem BioAssay (EPA / NIEHS)
